# Experimental data reported in PubChem BioAssay (EPA / NIEHS).
# “And” between values parts separate entries of the source, which are not always exact repeats. Identical values can stand only once. Records with an inconclusive call do not appear. Some structures have more than one record in an assay (separate samples or runs), and their calls can disagree. The source made the active and inactive calls. The calls were made as follows: active = hit-call score of the fitted dose curve at least 0.9, where 1 is the maximum; inconclusive = response in the unintended direction; inactive = score below 0.9.
# Test: TOX21_p53_BLA_p2_viability: Viability Assessment in the Tox21 HCT-116 p53 Agonism Beta-lactamase Assay, Phase 2 (AID 2283591);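 also: compound exposure lasted 16 h at 37 °C; actives lower the ATP signal meaning cytotoxicity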
# From the text: TOX21_p53_BLA_p2 is a cell-based, single-readout assay that uses HCT116, a human intestinal cell line, […] in a 1536-well plate.TOX21_p53_BLA_p2_viability is an assay readout measuring cellular ATP content and detected with CellTiter-Glo Luciferase-coupled ATP quantitation.TOX21_p53_BLA_p2_viability used a type of viability reporter where loss-of-signal activity can be used to understand changes in the cell viability. Furthermore, this assay endpoint can be referred to as a secondary readout, because this assay has produced multiple assay endpoints where this one serves a viability function. To generalize the intended target to other relatable targets, this assay endpoint is annotated to the cell cycle intended target family, where the subfamily is cytotoxicity.
# Thawing Method: Place 14 mL of pre-warmed thaw medium into a 15 mL of conical tub. Remove the vial of cells to be thawed from liquid nitrogen and thaw rapidly by placing at 37C in a water bath with gentle agitation for 1-2 minutes. Decontaminate the vial by wiping with 70% ethanol before opening in a biological safety cabinet. Transfer the vial contents drop-wise into 14 mL of thaw medium in a sterile 15-mL conical tub. Centrifuge cells at 900 rpm for 4 minutes and resuspend in thaw medium. Transfer contents to the T75 tissue culture flask containing Thaw Medium and place flask in a humidified 37C/5% CO2 incubator. Switch to growth medium at first passage.Propagation Method: Aspirate medium, rinse once in DPBS, add 0.25% Trypsin/EDTA and swirl to coat the cell evenly. Add an equal volume of Growth Medium to inactivate Trypsin after 2-3 minutes incubation at 37C. Centrifuge cells at 900 rpm for 4 minutes and resuspend in growth medium. Cell should be passage or fed at least twice a week.Assay Protocol: Harvest cells from culture in growth medium and resuspend in assay medium. 2.2 Dispense 4000 cells/5 uL/well into 1536-well black/clear bottom plates using a Multidrop dispenser. After the cells were incubated at 37C for 5 hours, 23 nL of compounds dissolved in DMSO were transferred to the assay plate by a PinTool resulting in a 217-fold dilution. Incubate the plates for 16 hours at 37C, 5% CO2. Add 1 uL of 6X LiveBLAzer FRET B/G (CCF4-AM) Substrate Mixture to each well using a BioRAPTR dispenser and incubate the plates at room temperature for 2 hours. Measure fluorescence intensity at 460 and 530 nm emission and 405 nm excitation by an Envision detector. Data is expressed as the ratio of 460nm/530nm emissions. Add 4 uL of Cell-titer Glo to each well using BioRAPTR and incubate the plates at room temperature for […]. For cell viability readout that measures cytotoxicity, 4 ul/well of CellTiter-Glo reagent was added into the assay plates using a Flying Reagent Dispenser. After 30 min incubation at room temperature, the luminescence intensity in the plates was measured using a ViewLux plate reader.
SMILES,outcome,AC50
C[C@]12CC[C@@H]3c4ccc(O)cc4CC[C@H]3[C@@H]1CC[C@@H]2OC(=O)CCC1CCCC1,inactive,–
C=CC(C)(CCC=C(C)C)OC(C)=O (stereo not given),inactive,–
CCCCCCCCCC=CCC1CC(=O)OC1=O (stereo not given),inactive,–
CCCCCCc1ccc(N)cc1,inactive,–
Cc1cc(=O)oc2cc(O)ccc12,inactive,–
CCCCCCCCCCCC(=O)NCCCN(C)C,–,44.2 µM (active)
O=C1OC2(c3ccccc31)c1cc(I)c(O)c(I)c1Oc1c2cc(I)c(O)c1I,inactive,–
O=C1c2ccccc2C(=O)c2c(O)c(O)cc(O)c21,inactive,–
CCCCCCOC(=O)c1ccc(O)cc1,inactive,–
CNNCc1ccc(C(=O)NC(C)C)cc1,inactive,–
C=CC(=O)OCC(CO)(COCC(COC(=O)C=C)(COC(=O)C=C)COC(=O)C=C)COC(=O)C=C,–,4.15 µM (active)
CN(C)c1ccc(C(=C2C=CC(=[N+](C)C)C=C2)c2ccccc2)cc1,inactive,1.83 µM (active)
CCCC=O,inactive,–
Nc1ccc(O)c(C(=O)O)c1,inactive,–
Nc1cc(Cl)c(-c2cc(Cl)c(N)cc2Cl)cc1Cl,–,31.3 µM (active) and 40.9 µM (active)
c1cnc2c(c1)ccc1cccnc12,inactive,–
COc1ccccc1NC(=O)c1cc2ccccc2cc1O,inactive,–
CCCCCCCCCCCC[N+](C)(C)CCCCCCCCCCCC,–,23.5 µM (active)
CCCCCCCCCCCCCCCCCC[N+](C)(C)Cc1ccccc1,–,41.1 µM (active)

SMILES,outcome,AC50
NNc1nc(-c2ccc([N+](=O)[O-])cc2)cs1,inactive,–
Oc1ccc(Cc2ccccc2O)cc1,inactive,–
COC(=O)CC(C(C)=O)C(=O)OC (stereo not given),inactive,–
NCc1cccc(CN)c1,inactive,–
COc1cc([N+](=O)[O-])ccc1N,inactive,–
CC1=CC(=O)c2ccccc2C1=O,inactive,51.1 µM (active)
Cc1cc(C(C)(C)C)c(O)c(C(C)(C)C)c1,inactive,–
O=c1cc(-c2ccccc2)oc2ccc3ccccc3c12,inactive,–
O=C(Nc1cccc([N+](=O)[O-])c1)c1cc2ccccc2cc1O,inactive,–
OCC1CCC(CO)CC1 (stereo not given),inactive,–
NS(=O)(=O)O,inactive,–
O=C(NO)c1ccccc1,inactive,–
Oc1c(Cl)ccc(Cl)c1Cl,inactive,–
NCCN,inactive,–
O=S(=O)(O)c1ccc2cc(O)ccc2c1,inactive,–
CCN(CC)CC,inactive,–
Oc1c(Cl)cc(Cl)cc1Sc1cc(Cl)cc(Cl)c1O,inactive,43.1 µM (active) and 23.4 µM (active) and 76.2 µM (active)
CC(C)C=O,inactive,–
